# Screening results: PubChem BioAssay, several laboratories
# LMP1 NFkB inh = reduces LMP1-driven NF-kappaB luciferase signal. LMP1-induced NF-kappaB luciferase reporter cells, luminescence. inhibition, % at 12.5 µM. 350,000 compounds, 0.69% hits. AID 504558; in the data active means inhibition above about 41%; inconclusive means no clear call, values can overlap the other calls
# MITF TRPM1 inh = MITF TRPM1 promoter inhibition in SK-MEL-5 cells; SK-MEL-5 TRPM1 promoter luciferase, 24 h; inhibition, % at 12.5 µM; 330,000 compounds, 0.83% hits;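 active means mean inhibition across replicates of 60% or more, whatever share of single replicates reaches that level; inconclusive means some that reach 60%, reason not given; inactive means mean inhibition across replicates below 60%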
# Peg3 promoter = Peg3 promoter activity inhibition; inhibition, % at 20 µM; 360,000 compounds, 1.7% hits; AID 588405; HeLa PEG-Prom luciferase reporter, luminescence, overnight;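 active means inhibition of at least 50% at 20 µM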
# TWEAK Fn14 block = inhibitors of TWEAK-Fn14 interaction signaling | TWEAK-stimulated Fn14 reporter cells, luciferase luminescence, 8 h | inhibition, % at 10 µM | 360,000 compounds, 2% hits; in the data active means inhibition above about 50%
# TROY signal inh = TROY signaling inhibition; Q293 LMP1-TROYcd NF-kB luciferase reporter, 4 h; inhibition, % at 10 µM; 360,000 compounds, 0.98% hits; AID 1347056;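 active means compounds whose plate-normalised and pattern-corrected inhibition of the luciferase reporter signal at the single screening dose is 50% or more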
# Shn3 inh set2 = Schnurri-3 reporter inhibition in Clone20 osteoblasts; Clone20 osteoblast Shn3 3'UTR firefly luciferase, 24 h; inhibition, % at 12.5 µM; 360,000 compounds, 0.52% hits; AID 588674;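 active means mean inhibition of at least 75% with every replicate also reaching 75%; inconclusive means mean inhibition at least 75% but some replicate below; inactive means mean inhibition below 75%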
# Numbers stand for hits; n = inactive; u = inconclusive; x = no result given. In the library only some 4.1% were active in any assay of this set; here they are far more common.
SMILES,LMP1 NFkB inh,MITF TRPM1 inh,Peg3 promoter,TWEAK Fn14 block,TROY signal inh,Shn3 inh set2
CC1=C(C(=O)OCc2ccc3c(c2)OCO3)C(c2cccc([N+](=O)[O-])c2)NC(=O)N1 (stereo not drawn),n,n,n,74.8,n,n
Cc1cccc(NC(=O)CCc2ccc(N3C(N)=NC(N)=NC3(C)C)cc2)c1,n,x,n,n,n,n
O=C(/C=C/Nc1ccc(F)cc1)c1cccs1,n,n,n,n,n,n
Cc1ccc(S(=O)(=O)N2[C@@H](c3ccc(C(C)(C)C)cc3)C(C(=O)O)=CC[C@H]2c2ccc(Cl)cc2)cc1,n,n,n,89,88,n
O=C(CCc1ccc(Oc2cc([N+](=O)[O-])cc([N+](=O)[O-])c2)cc1)Nc1cccc(Cl)c1,n,n,n,58.5,n,n
Cc1ccc(C2C3=C(CC(C)(C)CC3=O)N=C3c4ccccc4C(=O)C32)cc1 (stereo not drawn),n,n,n,58,n,n
Nc1nc2c(ncn2[C@@H]2O[C@H](CNCc3cnc(N4CCOCC4)nc3)[C@@H](O)[C@H]2O)c(=O)[nH]1,x,x,n,n,n,n
COc1ccc(S(=O)(=O)NCC(c2ccc(F)cc2)N2CCN(C)CC2)cc1 (stereo not drawn),n,n,n,n,n,n
COc1cc(-c2cc(C(=O)Nc3cccc(C(C)=O)c3)c3ccccc3n2)cc(OC)c1OC,n,n,n,59.6,n,n
COc1ccccc1N(/N=C1\Sc2ccccc2C1=O)C(C)=O,n,n,n,79,78,n
Nc1nc(F)nc2c1ncn2[C@@H]1O[C@H](CO)[C@@H](O)[C@@H]1O,n,n,n,n,n,n
CC[C@H](C)C1OC(=O)[C@@H](C)[C@@H](CC)NC(=O)[C@H](C)N(C)C(=O)C(C)(C)C(=O)C(C)NC(=O)[C@H](Cc2ccc(OC)cc2)N(C)C(=O)[C@H](C(C)C)N(C)C(=O)CNC(=O)[C@H](CC(C)C)N(C)C(=O)CNC1=O (stereo partly drawn),x,x,92,n,54,n
CCN(CC)c1ncnc2c1ncn2[C@H]1CN(C2CCCC2)C[C@@H](CO)O1,x,x,n,n,n,n
CCn1c2ccccc2c2cc(C3C(C#N)=C(N)Oc4n[nH]c(COC)c43)ccc21 (stereo not drawn),92,n,89,n,n,n
Cc1ccc2nc(-c3sc4nc(C)cc(C)c4c3N)[nH]c2c1,n,n,n,78,70,n
CC(=O)c1cccc(NC(=O)CSc2nc(=O)n(CCN3CCOCC3)c3c2CCC3)c1,n,n,n,n,n,n
CCn1ncc(Br)c1C(=O)Nc1ccccc1C(F)(F)F,n,n,n,n,n,n
CCOc1ncccc1C(=O)Nc1cc2c(cc1Br)OCCO2,n,n,n,n,n,n
CCc1nn(C(C)C(=O)N2CCN(c3ccc(OC)cc3)CC2)c(=O)c2cc3occc3n12 (stereo not drawn),n,n,n,n,n,n
COc1ccccc1C(c1c(N)n(C)c(=O)n(C)c1=O)C(C)[N+](=O)[O-] (stereo not drawn),x,x,n,n,n,n
O=C(c1ccccc1Br)N1CCN(Cc2ccc3c(c2)OCO3)CC1,43,n,n,n,n,n
CC(C)(C)c1cc(/C=N/O)cc(C(C)(C)C)c1O,n,n,n,54,n,n
CCc1ccc(C(C)NC(=O)c2ccc3c(c2)OCO3)cc1 (stereo not drawn),n,n,n,n,n,n
Cc1ccc(S(=O)(=O)ON2C(=O)c3ccccc3C2=O)c(C)c1,n,n,60,n,n,n
O=C(Nc1ccccc1N1CCOCC1)c1ccc([N+](=O)[O-])s1,n,81,n,n,n,n
SMILES,LMP1 NFkB inh,MITF TRPM1 inh,Peg3 promoter,TWEAK Fn14 block,TROY signal inh,Shn3 inh set2
O=C1C(Cl)=C(Nc2ccc3cn[nH]c3c2)C(=O)c2ccccc21,n,106,97,n,n,96
NS(=O)(=O)c1ccc2nc(NC(=O)Nc3ccccc3F)sc2c1,n,n,n,50.6,n,n
CCC(CC)C(=O)Nc1cc([N+](=O)[O-])ccc1Cl,n,n,n,n,n,n
Cc1ccc(Cc2c(-c3ccc(C#N)cc3)nc3c4ccccc4ccn23)cc1,x,x,n,n,n,n
O=C(CCCOc1ccc(Cl)cc1Cl)NCCc1ccccn1,n,n,n,n,69.4,n
CCc1nnc(NC(=O)CCC(=O)NCCc2ccccc2)s1,n,n,n,n,n,n
CCCSc1ccc([C@@H]2[C@H]3C(=O)N(C)C(=O)[C@H]3[C@]3(C(=O)OC)CCCN23)cc1OC,85,n,n,n,n,n
Cc1cc(C(=O)OCC(=O)N(C)c2c(N)n(Cc3ccccc3)c(=O)[nH]c2=O)c(C)n1-c1ccccc1,n,n,n,n,n,n
CCn1cnc2cc(NCc3ccc(N(C)C)cc3)ccc21,n,n,n,65,67,n
O=C(NC1CC2CCC(C1)N2Cc1ccccc1)c1ccccc1Cl (stereo not drawn),n,n,n,n,n,n
NCCCn1c(C(=O)c2cc(Cl)c(N)c(Cl)c2)c2ccc(C(F)(F)F)cc2[n+]1[O-],n,n,n,n,n,n
CCN(C(=O)c1cccc(NC(=O)c2ccccc2)c1)C1CCCCC1,51,n,n,n,n,n
CCc1c(C)nc2ncnn2c1NCCc1ccc(Cl)cc1,n,n,n,n,n,88
[O-]/C(=C(\C(=S)Nc1cccc2ccccc12)[n+]1ccccc1)c1ccc2c(c1)OCCO2,n,n,n,104,84,n
N#CC(C#N)=Cc1c[nH]c(=O)c(C#N)c1Nc1ccccc1,x,x,n,n,n,n
COc1cc(C(=O)OCC(=O)N2CC(C)OC(C)C2)cc(OC)c1OC (stereo not drawn),n,n,n,n,n,n
CCN1CCN(c2ccc(NC(=O)COc3ccc(Cl)cc3C)cc2)CC1,n,x,n,n,n,n
C=CCN1CCN(C(=O)CCc2ccccc2)CC1,87,n,n,n,n,n
COc1ccc(C)cc1NS(=O)(=O)c1ccc(NC(=O)CN(c2cc([N+](=O)[O-])ccc2C)S(C)(=O)=O)cc1,n,n,64,n,n,n
Cc1cc(SCC(=O)NC2(C#N)CCCCC2)nc2c(C)cccc12,n,n,n,n,n,n
COc1ccc(NC(=S)N/C(=N/CS(=O)(=O)c2ccccc2)c2ccccc2)cc1,n,n,n,52,n,n
Cc1ccc(C)c(S(=O)(=O)Nc2cc(SCC(=O)O)c(O)c3ccccc23)c1,n,67,97,94,59,n
Cc1ccc(C(C(=O)NC(C)(C)C)N(Cc2ccco2)C(=O)Cn2nnc(-c3cccs3)n2)cc1 (stereo not drawn),n,n,n,n,n,n
CCCS(=O)(=O)NC(=O)C1(C)CCCN(C(=O)c2cccnc2Oc2ccccc2)C1 (stereo not drawn),x,x,n,n,n,n
CCN(CC)C(=O)c1cccc(-c2csc(C(C)(O)c3cccc(OC)c3)n2)c1 (stereo not drawn),x,x,n,65,n,n
S=C(Nc1ccc(Br)cc1)N1CCN(c2ccccn2)CC1,n,n,n,n,n,n
COc1ccc(-c2cc(C3CCN(c4ccc(C(C)=O)cc4[N+](=O)[O-])CC3)[nH]n2)cc1,n,n,n,71,74,u
Cc1ccc(-c2csc(NC(=O)/C=C/c3cccs3)n2)cc1C,n,n,n,n,n,n
Cc1ccc(C(=O)n2nc(-c3cccnc3)nc2N)cc1,n,n,n,n,64.3,n
COc1cnn(-c2ccc(Br)cc2)c(=O)c1SCc1ccccc1,n,n,n,n,n,n
